Data as given in the supplement of paper PMC13380429.

System: Vero E6 infected with SARS-CoV-2
Assay: inhibition of SARS-CoV-2 cytopathic effect; higher = more antiviral protection, active = above 15
Settings: 48 h

Measured: inhibition of SARS-CoV-2 cytopathic effect

N#Cc1cnc2c(Cl)cc(NCc3cn(CCN4CCCCCC4)nn3)cc2c1Nc1ccc(F)c(Cl)c1 [cot-inhibitor-1]
inactive: 1 nM -0.74% | 8.33 nM 2.31% | 100 nM -0.11% | 833.33 nM -2.18% | 10000 nM -14%

Nc1c(Br)cc(Br)cc1CN[C@H]1CC[C@H](O)CC1 [ambroxol]
inactive: 1 nM -4.07% | 8.33 nM -1% | 100 nM -0.99% | 833.33 nM 1.23% | 10000 nM -1.75%

Cc1cccc(OCC(O)CNC(C)(C)C)c1C (stereo not given) [xibenolol]
inactive: 1 nM -3.23% | 8.33 nM -1.82% | 100 nM -0.78% | 833.33 nM -1.76% | 10000 nM -5.66%

COc1cc2ncnc(Nc3ccc(O)c(Br)c3)c2cc1OC
inactive: 1 nM 0.67% | 8.33 nM -0.59% | 100 nM -3.04% | 833.33 nM -5.16% | 10000 nM -9.51%

O=c1cc(N2CCNCC2)oc2c(-c3ccccc3)cccc12
inactive: 1 nM 0.61% | 8.33 nM -3.07% | 100 nM -0.37% | 833.33 nM 0.12% | 10000 nM 1.5%

NC(=O)[C@H]1CCS[C@@H]2C[C@]3(CCCN3C(=O)Cc3ccc(NC(=O)COc4ccc(Cl)cc4Cl)cc3)C(=O)N12
inactive: 1 nM 0.49% | 8.33 nM 0.01% | 100 nM 1.37% | 833.33 nM 0.74% | 10000 nM -6.32%

CN[C@@H](C)C(=O)N[C@H](C(=O)N1CCC[C@H]1C(=O)Nc1snnc1-c1ccccc1)C1CCCCC1
inactive: 1 nM 0.62% | 8.33 nM -0.64% | 100 nM -0.23% | 833.33 nM -0.79% | 10000 nM -5.99%
